{"source": "PubChem BioAssay (NCI)", "note": "About 79,000 compounds went through this panel and 15% of them were active in at least one assay; those are over-represented in the sample as a whole. Calls of active or inactive are those of the source. Cut-off read from the data, not from the text of the source: active = growth inhibition above about 70%; inactive = the rest.", "data": [{"assay": "NCI Yeast Anticancer Drug Screen. Data for the mgt1 strain (AID 153)", "settings": "S. cerevisiae mgt1 mutant growth inhibition; at 3.7 µM; stronger effect = higher value", "how_it_was_run": "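Growth inhibition relative to vehicle controls was scored for the mgt1 yeast strain after compound exposure.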", "values": [{"smiles": "CC(CN(C)C)C(=O)/C=C/c1ccc(Cl)c(Cl)c1", "note": "(stereo not given)", "growth inhibition": "3% (inactive)"}, {"smiles": "CCCCCCNCCCNc1c2cc(OC)ccc2nc2cccc([N+](=O)[O-])c12", "growth inhibition": "0% (inactive)"}, {"smiles": "NC(=S)N1N=C2c3ccccc3CC[C@H]2[C@@H]1c1ccc(Cl)cc1", "growth inhibition": "-10% (inactive)"}, {"smiles": "C/C(=N/NC(=S)Nc1ccccc1C)c1ccccn1", "growth inhibition": "-10% (inactive)"}, {"smiles": "O=C1/C(=C/c2ccc(Cl)c(Cl)c2)CNC/C1=C\\c1ccc(Cl)c(Cl)c1", "growth inhibition": "13% (inactive)"}, {"smiles": "CC(C)OP(=O)(OC(C)C)C(=NCCO)NNc1ccc([N+](=O)[O-])cc1", "growth inhibition": "-34% (inactive)"}, {"smiles": "N#CCC(=O)N/N=C(\\c1ccccc1)C(c1ccccc1)C1(O)C(=O)Nc2c(Cl)ccc(Cl)c21", "note": "(stereo not given)", "growth inhibition": "-1% (inactive)"}, {"smiles": "CC(C)(CN1CCCCC1)C(=O)CC(SCCS(=O)(=O)O)c1ccccc1", "note": "(stereo not given)", "growth inhibition": "5% (inactive)"}, {"smiles": "COC1=CCC23C(=O)C=CC(=O)C2(C1)C(=O)c1ccccc1C3=O", "note": "(stereo not given)", "growth inhibition": "-14% (inactive)"}, {"smiles": "CCCCN(CCCC)c1ccc(N=Nc2ccc(S(=O)(=O)O)cc2)cc1", "growth inhibition": "39% (inactive)"}, {"smiles": "c1ccc2nc3c(nc2c1)sc1ccccc13", "growth inhibition": "2% (inactive)"}, {"smiles": "O=C1c2ccccc2-c2ccc(N=Cc3ccccc3)cc21", "growth inhibition": "-2% (inactive)"}, {"smiles": "CNC(=S)N/N=C(/C)CCC/C(C)=N/NC(=S)NC", "growth inhibition": "12% (inactive)"}, {"smiles": "Nc1ccc(/C=C/c2ccc3cccnc3c2)cc1", "growth inhibition": "1% (inactive)"}, {"smiles": "COc1ccc2c3c1OC(C)C31CC(=O)CCC1CC2", "note": "(stereo not given)", "growth inhibition": "-5% (inactive)"}, {"smiles": "CCOC(=O)Nc1ccc(C)c(NC(=O)OCC)c1", "growth inhibition": "9% (inactive)"}, {"smiles": "CCN(CC)CCNc1ccc2nc(C)n3c4ccc(OC)cc4c(=O)c1c23", "growth inhibition": "27% (inactive)"}, {"smiles": "C[N+](C)([O-])CCCNc1c2ccccc2nc2cccc([N+](=O)[O-])c12", "growth inhibition": "-10% (inactive)"}, {"smiles": "O=C(c1cc(=O)c2ccc(O)cc2o1)c1ccc(Cl)cc1Cl", "growth inhibition": "-18% (inactive)"}, {"smiles": "CCCNC(=O)OCc1c(COC(=O)NCCC)c(-c2ccc(Cl)c(Cl)c2)n2c1CCC2", "growth inhibition": "-35% (inactive)"}, {"smiles": "O=C(Cc1ccccc1)NN1C(=O)C(Cl)C1c1cc(Br)cc(Br)c1O", "note": "(stereo not given)", "growth inhibition": "14% (inactive)"}, {"smiles": "CCOC(=O)C(Cc1c2ccccc2cc2ccccc12)(NC(C)=O)C(=O)OCC", "growth inhibition": "-2% (inactive)"}, {"smiles": "O=[N+]([O-])/C=C/c1cc2ccc3ccccc3c2[nH]1", "growth inhibition": "55% (inactive)"}, {"smiles": "Fc1ccc(Nc2ccc3ccccc3c2)cc1", "growth inhibition": "-1% (inactive)"}, {"smiles": "O=S1(=O)CCC2=CC(C(F)(F)F)=CC(C(F)(F)F)=CN21", "growth inhibition": "27% (inactive)"}, {"smiles": "O=C(Cc1ccccc1)NNc1nc(NNC(=O)c2ccncc2)nc(Nc2ccc([N+](=O)[O-])cc2)n1", "growth inhibition": "13% (inactive)"}, {"smiles": "CCCCS/C(=C(/C#N)C(N)=O)c1cc2c([nH]1)CCCC2", "growth inhibition": "-21% (inactive)"}, {"smiles": "O=C(O)c1ccccc1C(=O)OC1CCc2ccccc2C1", "note": "(stereo not given)", "growth inhibition": "-6% (inactive)"}, {"smiles": "CCOC(=O)/C(=C\\c1cccc(C)c1)C(C)=O", "growth inhibition": "3% (inactive)"}, {"smiles": "NC(=S)N/N=C1\\c2ccccc2CCC1CCC1(O)CCc2ccccc2C1=O", "note": "(stereo not given)", "growth inhibition": "18% (inactive)"}, {"smiles": "Cc1cccc2c(Cl)c3cccc(C)c3nc12", "growth inhibition": "1% (inactive)"}, {"smiles": "Nc1ccc2c(c1)C(=O)c1c(F)cccc1-2", "growth inhibition": "-2% (inactive)"}, {"smiles": "N#CSCC1COc2ccccc2O1", "note": "(stereo not given)", "growth inhibition": "-23% (inactive)"}, {"smiles": "Cc1ccc(S(=O)(=O)NC(=O)C2C(=O)CC3(CCCCC3)CC2=O)cc1", "growth inhibition": "-16% (inactive)"}, {"smiles": "CC1=NN(C(=O)c2ccccc2O)C(=O)/C1=C/c1ccco1", "growth inhibition": "27% (inactive)"}]}]}
